From ChEMBL document CHEMBL4513216, “Probing the Open Global Health Chemical Diversity Library for Multistage-Active Starting Points for Next-Generation Antimalarials” (ACS Infect Dis, 2020)
About 8,600 (12%) of roughly 69,000 compounds showed an effect of 50% or more. This excerpt belongs to a sample that is enriched for strong results.

Each compound was assayed on Plasmodium berghei (assay: Screen against P. berghei liver stage (PbLuc), transformed with Luciferase, at 10uM). Settings: tested at 10 uM.
Assay type: functional, HepG2
With `CCOCCCNC(=O)C(NC(=O)Cc1cccs1)c1ccccc1` (stereo not drawn) the INHIBITION was 34.2%. `CCc1n[nH]c(C2CN(C(=O)CCCn3cccn3)CCO2)n1` (stereo not drawn) showed an INHIBITION of 56.1%. With `c1ccc2sc(CN3CCOC(Cn4cncn4)C3)nc2c1` (stereo not drawn) the INHIBITION was 85.9%. `Clc1cc(N2CCC(N3CCCC3)CC2)nc2[nH]ccc12` showed an INHIBITION of 51.5%. With `Cc1nc(C)n(CC2CN(Cc3ccccc3C#N)CCO2)n1` (stereo not drawn) the INHIBITION was 5.9%. Compound `Cc1cc2c(cc1Cl)C=CC1(CCN(CC(=O)N3CCOCC3)CC1)O2` has an INHIBITION of 15.1%. With `CN(Cc1ccccn1)C(=O)CNC(=O)N1CCc2ccccc2C1` the INHIBITION was 21.2%. With `CNC(=O)N1CCCCC1CCNS(C)(=O)=O` (stereo not drawn) the INHIBITION was -2.48%. For `CC(Cn1cccn1)NC(=O)Cc1csc(C(C)C)n1` (stereo not drawn), the INHIBITION was 0.914%. With `O=C(c1n[nH]c2c1CCN(Cc1nccs1)C2)N1CCCC1` the INHIBITION was 18.1%. `COc1cccc(NC(=O)NCC(O)c2ccc(F)cc2F)c1` (stereo not drawn) was tested, and the INHIBITION was -3.7%. `CSc1nnc(CC2CCN(C(=O)CCc3cccnc3)CC2)n1C` showed an INHIBITION of 51.7%. Work on `Cc1nn(-c2ccccc2)c(C)c1-c1ccnc(N2CCCOCC2)n1` yielded an INHIBITION of -54.3%. Compound `Cc1cc(C)c(C(=O)N2CCC3(CCCNC3)C2)cc1C` (stereo not drawn) has an INHIBITION of -35.8%. `CN(Cc1ccccc1)c1ncccc1CNC1CCC1` showed an INHIBITION of 22.5%. With `Cn1ncnc1NS(=O)(=O)c1ccc(F)cc1` the INHIBITION was -3.59%. `CCN(Cc1nonc1C)C(=O)Cn1nc(C(F)(F)F)cc1C` was tested, and the INHIBITION was 44.35%. `Cc1nc(C)n(CC2CCCN2c2ncnc3c2CCC3)n1` (stereo not drawn) gave an INHIBITION of 26.9%. `CCN1CCN(S(=O)(=O)N2CCc3ccccc3C2)[C@H]2CS(=O)(=O)C[C@H]21` gave an INHIBITION of -40.4%. `O=C(Cc1ccccc1)N1CC[C@H]2[C@@H]1CCC(=O)N2Cc1ccncc1` was tested, and the INHIBITION was 3.25%. For `Oc1ccc(C2Nc3ccccc3C3=NCCCN32)cc1` (stereo not drawn), the INHIBITION was 36.4%. Work on `O=C(Cc1ccsc1)N1C[C@@H]2C[C@@H](c3nnc(C4CC4)o3)O[C@@H]2C1` yielded an INHIBITION of 61.8%. In the case of `O=C(c1ccccn1)N1CCCC2(CCN(c3ccsc3)C2=O)C1` (stereo not drawn), the INHIBITION is reported as 35.6%. With `CC(C)c1noc(OCC(=O)N2CCCCC2C)n1` (stereo not drawn) the INHIBITION was -24.9%. `NC(=O)C1CCN(C(=O)c2ccn(-c3ccc(F)cc3)n2)C1` (stereo not drawn) showed an INHIBITION of 16.1%. `Cc1nn(C)cc1-c1ccnc(NCCN)n1` was tested, and the INHIBITION was 59.4%. `N#CCCN1CCN(S(=O)(=O)c2ccc(Cl)s2)CC1` was tested, and the INHIBITION was 42%. For `Cn1cccc1CNC(=O)N(CCO)C1CCCc2ccccc21` (stereo not drawn), the INHIBITION was 26.8%. `Cc1nnc(N2C[C@H](OCC3CCCC3)[C@H]3OCCC[C@H]32)s1` showed an INHIBITION of -34.7%. `CC(Cn1cccn1)NCc1nc(-c2cccc(Cl)c2)no1` (stereo not drawn) was tested, and the INHIBITION was 26.3%. `CN(Cc1cn2c(n1)CN(C(=O)C1CCOCC1)CC2)Cc1ccco1` showed an INHIBITION of -8.94%. In the case of `CC(NC(=O)CCn1cccn1)c1cccs1` (stereo not drawn), the INHIBITION is reported as 61.5%. `COCCC(=O)N1C[C@@H](c2ccc(F)c(F)c2)[C@@]2(CCCC(=O)N2)C1` was tested, and the INHIBITION was 17.4%. `CN(C(=O)CSc1ncc[nH]1)C1CC1` gave an INHIBITION of 53.9%. With `CCC[C@H]1CN(C(=O)c2cc(-c3cccs3)n(C)n2)C[C@@H]1N` the INHIBITION was 29.7%. `N#Cc1ccc(CN2CC3(CCCCN3c3cccnc3)CC2=O)cc1` (stereo not drawn) was tested, and the INHIBITION was 57.1%. `O=C(Nc1ccc(Br)cc1F)c1ccc(N2CCCCC2)nn1` was tested, and the INHIBITION was 10.8%. `CC(=O)N1CCN(CCNC(=O)NC(C)Cn2ccnc2)CC1` (stereo not drawn) showed an INHIBITION of 43.5%. `O=C(NCc1cn2c(n1)SCC2)c1ccc(CN2CCCCC2)cc1` showed an INHIBITION of 29.2%. Work on `CC(C)CN1CCCC1c1ccc(C(=O)Nc2cc[nH]n2)s1` (stereo not drawn) yielded an INHIBITION of 22.3%. `CN1CCCC(C(=O)N2CCC(Oc3ccccn3)CC2)C1` (stereo not drawn) showed an INHIBITION of 25.3%. `Cn1cc(-c2nnc3sc(C4CCC4)nn23)cn1` showed an INHIBITION of 25.2%. Work on `CCc1nc(CN2CCCN(c3ncnc4ccccc34)CC2)no1` yielded an INHIBITION of 86.8%. `Cc1cnc(CN(C)C2CCN(Cc3nc4ccccc4o3)C2)o1` (stereo not drawn) gave an INHIBITION of 13.3%. In the case of `COc1cc(C)nc(N2CCN(Cc3nccn3C)CC2)n1`, the INHIBITION is reported as 41.4%. For `O=C(NCC(O)(c1ccco1)C1CC1)c1c(F)cccc1Cl` (stereo not drawn), the INHIBITION was 46.7%. Compound `O=c1[nH]c(NC2CCCC2)nc2nccc(-c3cccs3)c12` has an INHIBITION of 52.2%. `CC(CO)(NC(=O)NCc1ccc(Br)s1)C1CC1` (stereo not drawn) showed an INHIBITION of -12.7%. For `COc1ccc2c(c1)OCC(Cc1ccc(N)cn1)C2` (stereo not drawn), the INHIBITION was -93%. Work on `COc1cccc(C(=O)N2CCC(Nc3ccc(C)nn3)CC2)c1` yielded an INHIBITION of 21.5%. `Fc1cccc(CN2CCC(c3noc(-c4ccncc4)n3)CC2)c1F` gave an INHIBITION of 28.5%. With `Cc1nn(C)c(C)c1-c1cnc(C2CCCN(C)C2)cn1` (stereo not drawn) the INHIBITION was -28.6%. For `Cc1ccc(N2CCCC3(COCCN(c4ncccn4)C3)C2)nn1` (stereo not drawn), the INHIBITION was -37.9%. For `Cc1ccc(C)c(NC(=O)c2coc(C)n2)c1`, the INHIBITION was 62.3%. Work on `CN(C)CC1(O)CCN(C(=O)c2ccc(-n3cccn3)cc2Cl)C1` (stereo not drawn) yielded an INHIBITION of 36.6%. `CC(C)NC(=O)N1CCCC(Cn2cc(-c3ccc(F)cc3)nn2)C1` (stereo not drawn) gave an INHIBITION of 38.5%. With `CCCN1CCC(CNC(=O)C2(c3ccccc3)CCC2)C1` (stereo not drawn) the INHIBITION was 42.9%. With `CC1CCN(c2nc3c(cnn3-c3ccccc3)c(=O)[nH]2)CC1` the INHIBITION was 89.6%. `CN(C)CC1CN(Cc2coc(-c3ccccc3Cl)n2)CCO1` (stereo not drawn) was tested, and the INHIBITION was 25.3%. Compound `O=C(NCC(O)c1ccoc1)Nc1cccs1` (stereo not drawn) has an INHIBITION of 19.8%. For `CC1CCN(CCCNS(=O)(=O)c2cccc(F)c2)CC1`, the INHIBITION was -14.9%. In the case of `CN(C)C(=O)N1CCC2(CCCN(Cc3cnn(C)c3)C2)C1` (stereo not drawn), the INHIBITION is reported as 52.9%. For `COC(=O)c1cc(C(=O)N2CCN(C)CC2)n(-c2ccccc2)n1`, the INHIBITION was 30.2%. `CNCC(=O)Nc1ccc(-c2cnc(NCCS(C)(=O)=O)nc2)cc1` showed an INHIBITION of 54.5%. For `Cc1ccnc(C2CN(c3ncccn3)C2)n1`, the INHIBITION was 25.15%. `Cc1cccc(CN2C[C@H]3CC[C@@H](C2)N(Cc2c(C)noc2C)C3=O)n1` was tested, and the INHIBITION was -84%. `O=S1(=O)CCN2C(=N1)Oc1ccc(Cl)cc12` showed an INHIBITION of 30.5%. For `COCCN(Cc1ccc(C)cc1)CC1CCOC1` (stereo not drawn), the INHIBITION was 67.4%. `Cc1ccc2cc(C3(O)CCN(C(=O)CN4CCCC4)CC3)ccc2n1` showed an INHIBITION of -9.67%. `Cc1ccc(C(=O)N2CCc3ncc(Cn4cccn4)n3CC2)cn1` was tested, and the INHIBITION was 30.3%. Work on `O=c1c2c[nH]c(N3CCCC3)nc-2cn1C1CCS(=O)(=O)C1` (stereo not drawn) yielded an INHIBITION of 42.1%. `CC(C)C(=O)N1CCN(Cc2csc(-c3ccccn3)n2)CC1` showed an INHIBITION of 47.4%. With `CC(=O)N1CCN(CCNS(=O)(=O)c2cc(F)cc(F)c2)CC1` the INHIBITION was 26.4%. Work on `Cn1cc(NC(=O)N2CCCC2c2ccccn2)ccc1=O` (stereo not drawn) yielded an INHIBITION of -80.7%. `CCN(C)Cc1cccc(CNC(=O)CSCc2ccccn2)c1` was tested, and the INHIBITION was 20.8%. For `C[C@@H]1CN(C(=O)CCCN2CCOCC2)C[C@@]1(O)C1CC1`, the INHIBITION was 37.7%. For `c1ccc(Cn2cc(CNc3ncnc4c3CCNCC4)cn2)cc1`, the INHIBITION was 23.6%. `Cc1nc(C)n(CC2CCCN(CC(=O)NC3CCOCC3)C2)n1` (stereo not drawn) showed an INHIBITION of -17%. `Cc1ccc(CN2CCOC3(COCCN(Cc4ccncc4)C3)C2)o1` (stereo not drawn) was tested, and the INHIBITION was 14%. `COc1ccc(-c2cc3nc(CCNC(=O)CN(C)C)nn3cn2)cc1` showed an INHIBITION of 19.4%. In the case of `CC/N=c1\nc(NCC)nc2n1C(O)(Nc1cc(Cl)ccc1Cl)CS2` (stereo not drawn), the INHIBITION is reported as 56%. With `Fc1ccc(Cn2ncc3c2CN(c2noc(C4CC4)n2)C3)cc1` the INHIBITION was 33.3%. `COc1ccc(CN2C[C@H]3CCC[C@@H](CN(C)C)[C@H]3C2)cn1` gave an INHIBITION of 34.6%. With `CC(=O)Nc1nc(C(=O)NCc2ccnc(N3CCCC3)c2)cs1` the INHIBITION was 9.14%. `COc1coc(CN2CCCC(CCc3c(F)cccc3F)C2)cc1=O` (stereo not drawn) showed an INHIBITION of 56.3%. Compound `O=C(c1ccc(F)cc1F)N1C[C@@H]2CC[C@H]1CN(Cc1ccccc1)C2` has an INHIBITION of 41.5%. In the case of `OCCN1CCOC2(CCCN(c3cccc(F)c3)C2)C1` (stereo not drawn), the INHIBITION is reported as 43.8%. Work on `Cn1ncc(N2CCN(Cc3ccc(S(C)(=O)=O)cc3)CC2)cc1=O` yielded an INHIBITION of 27.6%. For `COc1ccc(CN(C(=O)C2CCCOC2)c2ccncc2)cc1` (stereo not drawn), the INHIBITION was 66.3%. In the case of `Cc1cc(SC(C)(C)C)ccc1NCC(=O)NC(N)=O`, the INHIBITION is reported as 32%. In the case of `CCOCCSc1nnc(-c2cn(CC)nc2OCC)n1C`, the INHIBITION is reported as 1.95%. Work on `CCOCc1ccccc1NC(=O)NCC(C)(O)c1cc(C)oc1C` (stereo not drawn) yielded an INHIBITION of 85.5%. In the case of `CCCNC(=O)c1cc(C(C)C)nc(N2CCCCC2)n1`, the INHIBITION is reported as 44.9%. `CCc1nc(Cn2c(=O)c3c(C(F)(F)F)cc(C)nc3n2C)no1` was tested, and the INHIBITION was 10.5%. `Cc1cc(C(=O)Nc2ccc3c(c2)N(C)CCN(C)C3)on1` showed an INHIBITION of 44.2%. In the case of `CN(Cc1cccs1)C(=O)CN1CCCC1Cn1cncn1` (stereo not drawn), the INHIBITION is reported as 23.5%. With `CC(C)c1cc(C(=O)NCCCN(C)C)nc(N2CCCC2)n1` the INHIBITION was 52.4%. Work on `Cc1c(OCC(=O)NCc2ccccc2Cl)c(=O)ccn1C` yielded an INHIBITION of 39.6%. Work on `COCCn1cc(C(=O)NC2CCS(=O)(=O)C2)c2ccccc2c1=O` (stereo not drawn) yielded an INHIBITION of 42.8%. With `COc1ccc(F)c(CN2CCCC(O)(CNC3CCCCC3)C2=O)c1` (stereo not drawn) the INHIBITION was 4.48%. With `CO[C@@H]1CCN(c2ncc(F)cn2)[C@@H]2CN(Cc3cccnc3)C[C@@H]21` the INHIBITION was 31.4%. For `N#Cc1cccc(CN2CCn3cc(Cn4cccn4)nc3C2)c1`, the INHIBITION was 58.8%. In the case of `CN(C)C[C@@H]1CN(C2CCN(c3ccccc3Cl)CC2)C[C@@H]1CO`, the INHIBITION is reported as 22.3%. `Cc1ccc(S(=O)(=O)N2C[C@H]3C[C@H](NC(=O)c4cnn(C)c4)[C@H]3C2)cc1` was tested, and the INHIBITION was 78.5%. Work on `CS(=O)(=O)N1CCOCC2(CCN(C(=O)c3ccco3)CC2)C1` yielded an INHIBITION of 27.6%. In the case of `Cc1noc(C)c1-c1nc(C2CCCN(C(=O)CCN)C2)ccc1CO` (stereo not drawn), the INHIBITION is reported as -10.2%. `CC(=O)N1N=C(c2ccccc2)OC1C(=O)NCCc1cccc(F)c1` (stereo not drawn) showed an INHIBITION of -18.2%. In the case of `CCN(CC)C(=O)Cn1ccc2cc(NC(C)=O)ccc21`, the INHIBITION is reported as -37.31%.
